Binding signal data for 22 molecules are collected here from article PMC12136788.

The full ranking holds about 24,000 sequences; the median of “enrichment r” is about 0.99, and the highest 2% start at about 3.7. A selection follows.

Sequences and labels used below:
B1: 3369786_3369906_1343_3pUTR_ENSMUSG00000025899_ENSMUST00000053407|mouse|control|control (ssRNA)
RNA: GGGAGUUCUACAGUCCGACGAUCAGUCCUUGUUGAUGCCAAGGUAUUUUCCAUUUCCACAUCCGAUAUCUGCCACUAUGGAACCACUUGGCAAAGCUUUCAGGAACUCUACUAUGCGUGGCCAUGGGCUAUGUCUUGUGCUGCCAACAGAGGAUUGAGCAUCA
B2: chr7:141450121:141450122:+_ENSG00000106028_ENST00000265304|hu_mus|hu_hu_hu_mus_True|68_88 (ssRNA)
RNA: GGGAGUUCUACAGUCCGACGAUCUCAUCCGUUCUAUGCCUUUUCUUUCGUCUGGUCACUCAGAAAUAUAAUAUUAUCAGCUAUGAUUGUUGUUGCUUGCCGCCUCACAUUGUUUUUAUCCAUGUACUCGCCAUAGUCCACUUUCAACAGAGGAUUGAGCAUCA
B3: 139369022_139369142_3059_CDS_ENSG00000148396_ENST00000313050|human|control|control (ssRNA)
RNA: GGGAGUUCUACAGUCCGACGAUCGUCAGAAUGGGACGGGUUGUACACGUUUACAGGAUUUUCCAAAGUCCUGCUUAAGGUAAAGUCUAGGGCUCCGUAAGUGUCUUCCUGAUGACUGGAAUGGUUUGCCUUAUUACCAUCAGGCAACAGAGGAUUGAGCAUCA
B4: chr1:109605286:109605287:-_ENSG00000197780_ENST00000461096|hu_mus|hu_hu_hu_mus_True|8_108 (ssRNA)
RNA: GGGAGUUCUACAGUCCGACGAUCAAGAACAAUAACAACAUUCAGUAACCUCUUUAAAUGCAAUUAUCCUUAUUAUAAGCUAAGCAGAAUAAUAAUUUAAUACCGUAAGUGAACUACACACAAAGCCGUGUAUUCAGAAAUGGUCAACAGAGGAUUGAGCAUCA
B5: 25140584_25140782_2291_CDS_ENSMUSG00000026965_ENSMUST00000028341|mouse|control|control (ssRNA)
RNA: GGGAGUUCUACAGUCCGACGAUCUGCCCAGAAGAGCAGUAGCUCCUCUUCCUUCUGGUCAGCCUGGGAGGCCAUGCCUGAGUCACUCUCAUCAUCACUGUCAAUCAGCACCAUGUUGUCCCUAUCCUGAGGCCGCUCUUCCUCCAACAGAGGAUUGAGCAUCA
B6: chr15:23003119:23003120:+_ENSG00000068793_ENST00000560848|hu_mus|FALSE|FALSE (ssRNA)
RNA: GGGAGUUCUACAGUCCGACGAUCUUAUAAAGUUAAGCUUUCAGAUCAAAAGUAGGUUCAGACAUAAUGGAAAAUAGCCCCUAAAAAUUUCAAUAUAGUUUACAUAAAGACAAACAUGCCAUCAGUUACUGGGAUGCUGUGAGCCAACAGAGGAUUGAGCAUCA
B7: chr11:60965468:60965469:-_ENSMUSG00000042506_ENSMUST00000041683|mus_mus|motif|central (ssRNA)
RNA: GGGAGUUCUACAGUCCGACGAUCCUAACCACAGUACAAUCAUUGGAUUUUUUUUCCCUCACGAUUUUUUAUUUCAAAGCGGUAAUAAAUGAAACAAACCACUUGUCAAAAAGAACAAUGAUUUUACACAAGGAAAAGCAUACACAACAGAGGAUUGAGCAUCA
B8: chr17:87833181:87833182:-_ENSMUSG00000036438_ENSMUST00000040440|perfect_dup|motif|central (ssRNA)
RNA: GGGAGUUCUACAGUCCGACGAUCCGGGCUUAGAUAUAGCCAGAGUAAGCCACAUGCAACAUGUUACUUCAUCAAUUUUCGGAAAUAAGGUUUAAGGACAAUGACAGUAAGAUAAGGGAAGAAAACAUGGAGGAAUGAAGUCCUCAACAGAGGAUUGAGCAUCA
B9: chr18:52893488:52893489:-_ENSG00000196628_ENST00000354452|hu_hu|hu_hu_hu_mus_True|8_18 (ssRNA)
RNA: GGGAGUUCUACAGUCCGACGAUCUAUUUAGACCAUUUCCGCGGAGUUAUGGCAUUUACUCAGUGCUGAUAGGUGGAAAAACUACUUCAACAGGGAUUUUUUUUUUCCUUAAUACAUGCCAAGAAUUGUGUGGCUGUAAAACAGCAACAGAGGAUUGAGCAUCA
B10: 137534387_137536831_709_CDS_ENSG00000094880_ENST00000394886|human|control|control (ssRNA)
RNA: GGGAGUUCUACAGUCCGACGAUCCUCCUCUAUCAACUGCAACUCUGUGUAUAUAUGAGCCAGAAAAAACUCUUUCAUCCAGGUGUCUGGCAAAGACAGGAACUUCAGCAUCUCUUUGUCUGUGAUCAGGUUACAGAGUUCUAACAACAGAGGAUUGAGCAUCA
B11: chr16:94651144:94651145:+_ENSMUSG00000040785_ENSMUST00000117648|mus_hu|mus_mus_mus_hu_True|68_108 (ssRNA)
RNA: GGGAGUUCUACAGUCCGACGAUCAUUCUCUUGGAUCAAGUGGCGAAUAACAUAGUCCACUGCUUCAUGGACAAAAUUUCUGCUAGAAAAACAGGUUGUAUAGUCUUCUGUGCUCAAAACUUUCCAAGAAAGCAAUUCUUUGAGCAACAGAGGAUUGAGCAUCA
B12: chr14:89307221:89307222:+_ENSG00000165533_ENST00000346301|hu_mus|hu_hu_hu_mus_False|58_98 (ssRNA)
RNA: GGGAGUUCUACAGUCCGACGAUCUCCUGUUUGGUUAGUUCCAGGGAGCUUCAAAGAUGUGCCAGGGCGUGGGACCUGAGCUAUAGCAUUUUCAUCCAGGAUCAUUUCAGCAAUUCCUUCCUGGUCCACAUCAAUUUCAUCUAUCAACAGAGGAUUGAGCAUCA
B13: chr3:179287964:179287965:+_ENSG00000136518_ENST00000429709|hu_hu|hu_hu_hu_mus_True|88_108 (ssRNA)
RNA: GGGAGUUCUACAGUCCGACGAUCCUUUAGAGGUGAAAUGGCCUCCAUAUUCUCCCUGGGCACGCGGAGGGCAUUGGUGUCUAUGUAGUAGGUGGGCCCGCCCUGCUUGCCUUUGUCACCAUCAAUCUCCAUCAUUGUACUUCCCAACAGAGGAUUGAGCAUCA
B14: chrX:71549400:71549401:+_ENSMUSG00000019087_ENSMUST00000019231|mus_hu|mus_mus_mus_hu_False|8_98 (ssRNA)
RNA: GGGAGUUCUACAGUCCGACGAUCGCAGUAGGAAGAGCAAACCUUUCCAGUCCAGUGCGCUGCAGGGUGGGAAAGCAACAACACGGACACCGUCCCACCCUCAACCCCCCCACUGGCACAGGGUCACAUCUGGGUCAUCAAAGACAACAGAGGAUUGAGCAUCA
B15: 120770645_120770765_141_5pUTR_ENSMUSG00000043207_ENSMUST00000058754|mouse|control|control (ssRNA)
RNA: GGGAGUUCUACAGUCCGACGAUCCUCAGCGACACGCGUCCCUCGGAGAGUGCCAGCGGUGUCACAACAAUACGGGUCCCUUCCGAGGGCUUCUUCAGACGCCCAUUCCCUCAGCUUUGCCAGAAGUGUCACAAAGACACGAUUCAACAGAGGAUUGAGCAUCA
B16: chr7:118215947:118215948:-_ENSMUSG00000005610_ENSMUST00000162415|mus_mus|FALSE|FALSE (ssRNA)
RNA: GGGAGUUCUACAGUCCGACGAUCGGUCCUUGCAAUAGACUGCCUCUGCUUGAGAACUUAGGAUGUAAUUAUUGCAUGCUGCUAAUAUUCUAUCUAAACAUUAAGGAUACUCCUAAAGUAUUUGAUGGUAGACUAUGAUUAAGACAACAGAGGAUUGAGCAUCA
B17: 78432385_78432637_487_CDS_ENSG00000162613_ENST00000370768|human|control|control (ssRNA)
RNA: GGGAGUUCUACAGUCCGACGAUCUUCAGGUGUUCCAGUUAACAUACAGGACCUUUCUGGAAGGCCACCACUGUCAGGAGCUAUCUGUAUUUUGCAUCCAGAUUCCUGUUGUAUGCGUGAGAUCUGUUCACCUCCUCUGCCAAUCAACAGAGGAUUGAGCAUCA
B18: chr8:35203877:35203878:-_ENSMUSG00000031513_ENSMUST00000033910|mus_hu|FALSE|FALSE (ssRNA)
RNA: GGGAGUUCUACAGUCCGACGAUCGGAAGGGCACAUCCAAGCAUCAAAAACAUCAGUCCGAUUGCUCCUCCAAAGGACAAACUAAUCAAAGCUUUGAUGCCUGCCAUGGCGGUGACGUCGCUCCUGGCUCCACGACCCGAGGCGCAACAGAGGAUUGAGCAUCA
B19: chr2:48026839:48026840:+_ENSG00000116062_ENST00000540021|hu_hu|hu_hu_hu_mus_False|38_108 (ssRNA)
RNA: GGGAGUUCUACAGUCCGACGAUCAUAGUGUGCCACUAGCGUCCUAAAUCUGGAACAGUGGCGGUCAUCCGAAAACUGGCCGAUGAAAAACUUGCCCAGUGAAGUAUCCACAAAGCAAACACCAUACACACGAGUGUGACCAGACAACAGAGGAUUGAGCAUCA
B20: chr16:46990815:46990816:-_ENSG00000069345_ENST00000563158|hu_hu|motif|central (ssRNA)
RNA: GGGAGUUCUACAGUCCGACGAUCUCAAAAUGAAGAUGUAAAGCUUUGUGGUUAGUUUAAAUUAUACACUCUGUAGAUACGGUACCAAUUUUAAAAGUUAUACAUAGACCAACAGAUGUCCCUCAGUUCAUCUGGAUUGAUAAGCAACAGAGGAUUGAGCAUCA
B21: chr1:220276048:220276049:+_ENSG00000067704_ENST00000302637|hu_hu|hu_hu_hu_mus_True|8_78 (ssRNA)
RNA: GGGAGUUCUACAGUCCGACGAUCGCAAAUUGCCUGGUUGGCGGGAAUUGUCCAAGGUUGUGUGGUCCAAACUAAAACGCUAACAGGGGAUGAGGCAUCUGUAAGAGACUCCAACUUCGGAGGAGGUUUUAAGAGAGGGAAUCUCAACAGAGGAUUGAGCAUCA
B22: chr9:62645482:62645483:-_ENSMUSG00000032244_ENSMUST00000034775|mus_hu|FALSE|FALSE (ssRNA)
RNA: GGGAGUUCUACAGUCCGACGAUCUACUGUGGUAUGGUUCACGUUGGCUCCAUGGCUGACUAGAAGUUUAACAACUUCAAAAUGUCCUGCUCCAGCUGCACACCAAAGAGCAGUGGCACCAUCAAUGACAUACCCGUCGAAGCGCAACAGAGGAUUGAGCAUCA

This assay deals with T1, UNK ZnF1-3 (human, UniProt Q9C0B0 31-174).
T1 sequence: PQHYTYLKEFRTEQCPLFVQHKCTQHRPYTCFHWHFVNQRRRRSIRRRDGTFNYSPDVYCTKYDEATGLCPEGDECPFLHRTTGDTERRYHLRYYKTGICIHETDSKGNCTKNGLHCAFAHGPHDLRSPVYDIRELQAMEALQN
The assay is described as follows: nsRBNS (natural sequence RNA bind-n-seq); RBNS binding buffer (assumed for nsRBNS): 25 mM Tris pH 7.5, 150 mM KCl, 3 mM MgCl2, 0.01% Triton X-100, 500 ug/ml BSA, 20 U/ml SUPERase-In, 4 C; UNK is unkempt and MSI1 is Musashi-1; names of the RNAs are library labels; protein concentration not given here; high values mean tight binding.
B1 returned a binding signal of 0.678 enrichment R.

As for B2, the binding signal came to 0.541 enrichment R. B3: the binding signal was 0.675 enrichment R. Consider B4, for which the binding signal amounted to 0.741 enrichment R. In turn, B5 gave a binding signal of 1.06 enrichment R. Turning to B6, the binding signal worked out at 2.11 enrichment R. The molecule B7 displayed a binding signal of 0.852 enrichment R. To B8 belongs 2.55 enrichment R. To B9 belongs 1.05 enrichment R.

B10: the binding signal was determined as 1.71 enrichment R. Consider B11, for which the binding signal came out at 0.52 enrichment R. B12 displayed a binding signal of 0.829 enrichment R. With B13, the binding signal was 0.786 enrichment R.

Molecule B14 yielded a binding signal of 0.928 enrichment R. With B15, the binding signal was 0.703 enrichment R. In turn, B16 had a binding signal of 1.31 enrichment R. B17 displayed a binding signal of 0.709 enrichment R.

Molecule B18 registered a binding signal of 2.82 enrichment R. Turning to B19, the binding signal came to 1.07 enrichment R. Turning to B20, the binding signal stood at 0.61 enrichment R. As for B21, the binding signal stood at 1.91 enrichment R. B22 returned a binding signal of 0.893 enrichment R.
